Holding throughout (assay): DAPPL (digital affinity profiling via proximity ligation, sequencing); 10 mM Tris-HCl pH 7.5, 50 mM NaCl, 1 mM DTT, 4% glycerol, room temperature, 30 min; GST-TFs on glutathione beads, 16-mer random dsDNA library, 0.1% formaldehyde crosslink after washing; high values mean tight binding
Holding throughout (settings): protein: recombinant; tags: N-terminal GST; dsDNA, one strand shown

In assay [1] the target is T1, FLI1 (Homo sapiens, UniProt Q01543 1-452).
T1 sequence: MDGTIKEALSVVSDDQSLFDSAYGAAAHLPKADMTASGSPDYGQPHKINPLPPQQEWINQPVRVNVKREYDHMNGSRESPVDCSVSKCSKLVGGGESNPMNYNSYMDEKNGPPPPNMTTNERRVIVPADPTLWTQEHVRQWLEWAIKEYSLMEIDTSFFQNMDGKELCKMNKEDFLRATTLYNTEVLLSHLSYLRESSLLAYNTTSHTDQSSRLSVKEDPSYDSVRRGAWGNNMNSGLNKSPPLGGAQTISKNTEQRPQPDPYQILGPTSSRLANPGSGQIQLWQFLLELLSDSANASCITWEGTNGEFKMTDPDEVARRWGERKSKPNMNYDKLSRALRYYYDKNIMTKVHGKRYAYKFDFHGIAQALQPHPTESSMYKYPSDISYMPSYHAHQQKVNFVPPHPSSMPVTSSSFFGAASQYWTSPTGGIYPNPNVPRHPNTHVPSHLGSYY
In outline:
(§1)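 Human transcription factors were made in yeast as GST fusions, captured on glutathione beads and barcoded with DNA. With a tag-only sample included, the pool was incubated with 200 nmole of a random double-stranded 16-mer DNA library in Tris/NaCl/DTT/glycerol buffer at room temperature for 30 min, then crosslinked with 0.1% formaldehyde after washing, ligated by proximity, amplified and sequenced. For binding signal, each hexamer's read frequency for a factor is divided by its frequency for the tag-only sample.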

In assay [2] the target is T2, ELK1 (Homo sapiens, UniProt P19419 1-428).
T2 sequence: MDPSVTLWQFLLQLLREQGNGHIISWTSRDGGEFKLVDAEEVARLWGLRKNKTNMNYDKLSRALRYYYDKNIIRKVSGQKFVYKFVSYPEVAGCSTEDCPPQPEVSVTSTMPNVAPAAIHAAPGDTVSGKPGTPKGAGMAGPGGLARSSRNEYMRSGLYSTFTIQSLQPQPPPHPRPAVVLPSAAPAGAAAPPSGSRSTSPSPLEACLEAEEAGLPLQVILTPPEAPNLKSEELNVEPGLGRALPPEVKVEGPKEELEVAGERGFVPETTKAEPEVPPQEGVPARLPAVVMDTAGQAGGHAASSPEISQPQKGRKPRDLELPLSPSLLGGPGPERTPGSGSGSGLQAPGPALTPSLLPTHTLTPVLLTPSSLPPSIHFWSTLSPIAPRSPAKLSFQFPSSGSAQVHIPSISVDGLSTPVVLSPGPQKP
Put shortly: as §1

Assay [3] addresses ELF1 (Homo sapiens, UniProt P32519 1-619). Put shortly:
as §1

The target in assay [4] is T3, EHF (Homo sapiens, UniProt Q9NZC4 1-300).
T3 sequence: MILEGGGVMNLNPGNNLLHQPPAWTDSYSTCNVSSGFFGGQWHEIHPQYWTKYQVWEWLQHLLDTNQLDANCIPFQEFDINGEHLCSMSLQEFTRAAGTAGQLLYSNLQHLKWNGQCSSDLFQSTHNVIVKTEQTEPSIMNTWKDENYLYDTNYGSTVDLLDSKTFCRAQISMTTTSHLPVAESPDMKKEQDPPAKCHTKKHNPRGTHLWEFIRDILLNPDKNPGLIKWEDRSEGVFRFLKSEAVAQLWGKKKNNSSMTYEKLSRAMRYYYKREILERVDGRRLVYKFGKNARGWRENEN
Put shortly:
as §1

The target in assay [5] is SPIB (Homo sapiens, UniProt Q01892 1-262). Put shortly:
as §1

Assay [6] concerns the target T4, SPIC (Homo sapiens, UniProt Q8N5J4 1-248).
T4 sequence: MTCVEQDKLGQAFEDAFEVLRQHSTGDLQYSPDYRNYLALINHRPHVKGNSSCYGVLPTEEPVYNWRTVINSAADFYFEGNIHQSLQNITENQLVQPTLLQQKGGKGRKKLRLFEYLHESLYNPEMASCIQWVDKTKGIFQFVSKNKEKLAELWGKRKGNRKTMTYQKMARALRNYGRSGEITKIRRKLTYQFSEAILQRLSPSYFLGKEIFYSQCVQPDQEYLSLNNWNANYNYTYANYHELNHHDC
In outline:
as §1

The target of assay [7] is ELF4 (Homo sapiens, UniProt Q99607 1-663). In outline:
as §1

The target of assay [8] is T5, ELK4 (Homo sapiens, UniProt P28324-2 1-405).
T5 sequence: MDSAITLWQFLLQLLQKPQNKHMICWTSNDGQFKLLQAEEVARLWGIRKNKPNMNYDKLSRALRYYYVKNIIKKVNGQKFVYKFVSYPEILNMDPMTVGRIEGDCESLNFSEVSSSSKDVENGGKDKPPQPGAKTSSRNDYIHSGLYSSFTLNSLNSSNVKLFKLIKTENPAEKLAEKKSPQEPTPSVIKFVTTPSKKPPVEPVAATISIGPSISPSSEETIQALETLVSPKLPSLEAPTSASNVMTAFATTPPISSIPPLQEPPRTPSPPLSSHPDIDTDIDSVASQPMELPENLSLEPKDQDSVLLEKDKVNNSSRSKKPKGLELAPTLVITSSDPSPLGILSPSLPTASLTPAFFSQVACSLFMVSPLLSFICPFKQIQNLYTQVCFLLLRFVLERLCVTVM
Put shortly: as §1

Assay [9] concerns the target ETV1 (Homo sapiens, UniProt P50549 1-477). Put shortly: as §1
Assay [10] deals with T6, ERF (Homo sapiens, UniProt P50548 1-548).
T6 sequence: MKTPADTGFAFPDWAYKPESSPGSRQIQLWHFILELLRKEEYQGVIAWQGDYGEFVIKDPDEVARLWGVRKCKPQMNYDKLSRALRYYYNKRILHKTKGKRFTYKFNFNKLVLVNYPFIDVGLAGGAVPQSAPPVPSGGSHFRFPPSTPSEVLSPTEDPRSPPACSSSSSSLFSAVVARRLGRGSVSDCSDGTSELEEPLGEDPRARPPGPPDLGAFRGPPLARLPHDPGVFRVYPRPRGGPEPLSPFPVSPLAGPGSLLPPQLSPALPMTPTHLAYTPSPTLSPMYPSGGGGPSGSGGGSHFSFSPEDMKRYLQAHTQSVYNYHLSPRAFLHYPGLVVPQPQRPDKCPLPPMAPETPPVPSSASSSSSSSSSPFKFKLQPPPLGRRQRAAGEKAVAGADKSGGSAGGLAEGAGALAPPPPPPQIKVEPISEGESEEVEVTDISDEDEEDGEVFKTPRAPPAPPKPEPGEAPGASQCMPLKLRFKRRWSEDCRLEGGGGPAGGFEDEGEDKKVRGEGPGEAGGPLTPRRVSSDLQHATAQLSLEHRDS
Put shortly:
as §1

In assay [11] the target is T7, ETV3L (Homo sapiens, UniProt Q6ZN32 1-361).
T7 sequence: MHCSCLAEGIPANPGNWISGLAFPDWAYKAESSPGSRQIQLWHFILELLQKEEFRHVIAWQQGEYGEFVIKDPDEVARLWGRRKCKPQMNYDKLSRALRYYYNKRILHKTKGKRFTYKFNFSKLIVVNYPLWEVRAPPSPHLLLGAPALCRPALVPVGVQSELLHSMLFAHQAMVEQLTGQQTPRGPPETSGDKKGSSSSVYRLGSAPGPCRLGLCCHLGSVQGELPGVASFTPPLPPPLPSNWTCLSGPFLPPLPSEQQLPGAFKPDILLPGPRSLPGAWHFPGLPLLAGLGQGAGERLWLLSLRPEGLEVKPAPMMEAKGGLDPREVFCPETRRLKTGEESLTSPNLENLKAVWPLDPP
In outline: as §1

Assay [12] deals with T8, ETS2 (Homo sapiens, UniProt P15036 1-469).
T8 sequence: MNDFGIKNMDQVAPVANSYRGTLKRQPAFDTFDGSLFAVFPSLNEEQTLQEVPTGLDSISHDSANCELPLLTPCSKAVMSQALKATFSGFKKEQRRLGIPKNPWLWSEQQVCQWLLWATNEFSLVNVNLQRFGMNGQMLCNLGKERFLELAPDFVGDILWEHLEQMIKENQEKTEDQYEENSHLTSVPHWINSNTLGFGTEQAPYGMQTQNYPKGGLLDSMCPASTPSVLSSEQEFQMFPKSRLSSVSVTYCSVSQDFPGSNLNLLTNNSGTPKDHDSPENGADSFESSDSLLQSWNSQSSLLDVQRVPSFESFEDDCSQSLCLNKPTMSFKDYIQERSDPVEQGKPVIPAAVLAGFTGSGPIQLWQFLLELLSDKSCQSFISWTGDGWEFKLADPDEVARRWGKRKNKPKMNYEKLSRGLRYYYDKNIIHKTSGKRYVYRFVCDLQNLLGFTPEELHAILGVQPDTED
In outline: as §1

Assay [13] addresses T9, ETV7 (Homo sapiens, UniProt Q9Y603 1-341).
T9 sequence: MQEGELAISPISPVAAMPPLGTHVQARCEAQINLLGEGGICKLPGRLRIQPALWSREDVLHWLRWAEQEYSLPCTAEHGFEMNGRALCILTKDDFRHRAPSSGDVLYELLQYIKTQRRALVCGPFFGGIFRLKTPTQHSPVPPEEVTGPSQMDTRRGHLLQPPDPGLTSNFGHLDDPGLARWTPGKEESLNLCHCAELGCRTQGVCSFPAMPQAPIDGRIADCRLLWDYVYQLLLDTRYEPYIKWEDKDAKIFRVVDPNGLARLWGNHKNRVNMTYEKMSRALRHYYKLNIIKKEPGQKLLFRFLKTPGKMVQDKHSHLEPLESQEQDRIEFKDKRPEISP
In outline: as §1

The target of assay [14] is T10, ETV3 (Homo sapiens, UniProt P41162-2 1-143).
T10 sequence: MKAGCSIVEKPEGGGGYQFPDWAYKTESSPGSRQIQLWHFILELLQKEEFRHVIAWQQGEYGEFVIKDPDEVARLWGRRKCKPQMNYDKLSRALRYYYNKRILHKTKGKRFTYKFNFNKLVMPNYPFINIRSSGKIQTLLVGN
Put shortly:
as §1

In paper PMC7862700, “An all-to-all approach to the identification of sequence-specific readers for epigenetic DNA modifications on cytosine” one finds binding signal data, which are given here for one sequence.

Sequence of ELF1 (P32519 whole entry): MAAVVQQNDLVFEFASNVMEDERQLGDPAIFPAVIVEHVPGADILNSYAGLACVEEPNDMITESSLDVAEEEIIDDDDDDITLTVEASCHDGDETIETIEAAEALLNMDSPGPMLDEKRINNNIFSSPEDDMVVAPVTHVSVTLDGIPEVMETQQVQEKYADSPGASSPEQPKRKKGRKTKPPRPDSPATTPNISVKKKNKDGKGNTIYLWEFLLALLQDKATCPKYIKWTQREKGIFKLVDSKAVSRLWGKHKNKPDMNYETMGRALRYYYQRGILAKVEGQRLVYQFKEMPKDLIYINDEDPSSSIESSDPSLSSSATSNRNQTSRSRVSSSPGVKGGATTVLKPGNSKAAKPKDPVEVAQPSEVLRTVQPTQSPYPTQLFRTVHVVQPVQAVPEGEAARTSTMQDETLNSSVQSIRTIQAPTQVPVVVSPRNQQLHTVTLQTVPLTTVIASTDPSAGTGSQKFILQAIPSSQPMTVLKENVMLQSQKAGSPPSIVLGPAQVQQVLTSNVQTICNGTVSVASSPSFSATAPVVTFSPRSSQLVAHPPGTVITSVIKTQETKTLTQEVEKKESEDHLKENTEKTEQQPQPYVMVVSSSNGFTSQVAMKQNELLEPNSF
Sequence of ELF4 (Q99607 whole entry): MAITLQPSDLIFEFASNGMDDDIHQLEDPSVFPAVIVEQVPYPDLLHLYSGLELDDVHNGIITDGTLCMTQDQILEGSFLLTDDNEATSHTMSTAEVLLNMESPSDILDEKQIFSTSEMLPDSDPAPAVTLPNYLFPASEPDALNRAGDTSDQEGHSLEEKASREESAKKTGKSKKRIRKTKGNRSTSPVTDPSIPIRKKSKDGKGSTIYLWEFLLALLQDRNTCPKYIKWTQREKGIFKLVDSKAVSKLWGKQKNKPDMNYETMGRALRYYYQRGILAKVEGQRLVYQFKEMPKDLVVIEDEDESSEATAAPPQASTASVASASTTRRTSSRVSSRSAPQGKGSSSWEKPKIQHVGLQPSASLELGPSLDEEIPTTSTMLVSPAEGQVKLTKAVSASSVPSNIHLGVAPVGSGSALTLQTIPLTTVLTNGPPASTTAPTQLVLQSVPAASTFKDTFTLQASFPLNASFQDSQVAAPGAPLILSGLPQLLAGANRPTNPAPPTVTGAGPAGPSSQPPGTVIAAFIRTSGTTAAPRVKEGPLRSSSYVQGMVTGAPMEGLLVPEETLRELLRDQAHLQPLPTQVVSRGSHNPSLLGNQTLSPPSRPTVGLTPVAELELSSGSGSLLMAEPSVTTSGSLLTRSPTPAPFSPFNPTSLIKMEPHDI
Sequence of ETV1 (P50549 whole entry): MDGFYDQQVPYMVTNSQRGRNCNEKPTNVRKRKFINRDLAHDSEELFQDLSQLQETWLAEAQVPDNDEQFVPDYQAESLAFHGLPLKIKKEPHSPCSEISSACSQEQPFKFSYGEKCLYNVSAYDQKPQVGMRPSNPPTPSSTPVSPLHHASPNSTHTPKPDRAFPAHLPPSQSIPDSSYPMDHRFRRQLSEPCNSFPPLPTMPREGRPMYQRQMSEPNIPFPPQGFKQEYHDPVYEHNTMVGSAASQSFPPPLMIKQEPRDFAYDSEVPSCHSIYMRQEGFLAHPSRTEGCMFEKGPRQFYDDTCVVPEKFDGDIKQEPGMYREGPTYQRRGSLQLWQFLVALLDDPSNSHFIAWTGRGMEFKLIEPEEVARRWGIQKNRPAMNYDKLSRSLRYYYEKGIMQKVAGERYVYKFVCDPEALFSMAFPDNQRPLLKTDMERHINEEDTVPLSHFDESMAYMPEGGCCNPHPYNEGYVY
Sequence of SPIB (Q01892 whole entry): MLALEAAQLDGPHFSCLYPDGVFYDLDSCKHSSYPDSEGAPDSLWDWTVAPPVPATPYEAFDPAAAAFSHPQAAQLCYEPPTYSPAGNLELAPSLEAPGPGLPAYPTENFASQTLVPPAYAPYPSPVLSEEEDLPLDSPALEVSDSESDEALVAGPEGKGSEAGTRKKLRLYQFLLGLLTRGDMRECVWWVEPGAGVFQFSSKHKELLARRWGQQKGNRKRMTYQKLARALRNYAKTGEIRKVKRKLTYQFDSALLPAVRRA

Take GATGGG: the binding signal in assay [1] was 1.03 fold enrichment (6-mer frequency, TF over GST control); in assay [2], 1.02 fold enrichment (6-mer frequency, TF over GST control); in assay [3] it was 1 fold enrichment (6-mer frequency, TF over GST control); in assay [4] it was 1.02 fold enrichment (6-mer frequency, TF over GST control); in assay [5], 1.12 fold enrichment (6-mer frequency, TF over GST control); in assay [6], 1.08 fold enrichment (6-mer frequency, TF over GST control). In addition, the binding signal in assay [7] was 1.01 fold enrichment (6-mer frequency, TF over GST control); in assay [8], 1.01 fold enrichment (6-mer frequency, TF over GST control); in assay [9], 1.04 fold enrichment (6-mer frequency, TF over GST control); in assay [10] it was 1 fold enrichment (6-mer frequency, TF over GST control); in assay [11] it was 1.02 fold enrichment (6-mer frequency, TF over GST control); in assay [12], 1 fold enrichment (6-mer frequency, TF over GST control). In addition, the binding signal in assay [13] is 1.03 fold enrichment (6-mer frequency, TF over GST control); in [14] it was 1.04 fold enrichment (6-mer frequency, TF over GST control).
